Assay results as given in PubChem BioAssay.
Activity calls are given as the source filed them. Unless noted, the rule behind the calls is not given here.

What was measured:
[1] = tested on: Wnt5a (protein binding on small-molecule microarray); experiment: small molecules binding Wnt5a protein – biophysical, small-molecule microarray, 635/667 nm fluorescence, primary screen (AID 1142); conditions: 635 nm fluorescence, higher = more signal;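 note: fluorescence read at 667 nm with signal to noise per printed feature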
[2] = ATP-based viability of Huh7 replicon cells – cell-based, CellTiter-Glo luminescence, basal, 48 h, cytotoxicity control for HCV replication inhibitor project, primary screen (AID 1143); conditions: higher = more signal, called active from +8 up or from −8 down;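 note: Huh7 hepatoma cells carrying a hepatitis C replication reporter with no stimulus; test concentration not given here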
[3] = Pseudomonas biofilm growth suppression – PAO1 strain, BacTiter-Glo luminescence, LB-PBS, primary screen (AID 1144); conditions: P. aeruginosa PAO1 biofilm, 12 h, higher = more signal
[4] = basal CRE-LacZ reporter activity in PC12 – cell-based, unstimulated, primary screen (AID 1145); conditions: no forskolin, luminescence, 4.5 h, higher = more signal, called active from +8 up or from −8 down
[5] = forskolin-driven CRE-LacZ activity in PC12 – cell-based, CRE-LacZ reporter, forskolin-stimulated, primary screen (AID 1146); conditions: luminescence, 4.5 h, higher = more signal, called active from +8 up or from −8 down;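 note: PC12 cells with 6xCRE LacZ reporter stimulated by forskolin 10 µM; beta-galactosidase reporter signal reflecting CREB driven transcription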
[6] = molecular target: Streptavidin (Streptomyces avidinii) (UniProt P22629); experiment: compounds binding control protein streptavidin – biophysical, small-molecule microarray, 635/667 nm fluorescence, artefact control for SMM compound annotation, primary screen (AID 1147); conditions: higher = more signal;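 note: signal reflects streptavidin binding to arrayed compounds as a control protein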
[7] = probe aInhba binding on compound microarray – biochemical, small-molecule microarray, 635/667 nm fluorescence, primary screen (AID 1148); conditions: higher = more signal;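 note: score merges 667nm spot fluorescence with signal-to-noise for antibody binding to printed compounds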
[8] = molecular target: Torsin-1A (Homo sapiens) (UniProt O14656); experiment: TOR1A wild-type binding on microarray – cell lysate, small-molecule microarray, lysate, 635/667 nm, primary screen (AID 1149); conditions: COS7 hTOR1A-WT lysate, 635 nm fluorescence, higher = more signal
[9] = molecular target: Torsin-1A (Homo sapiens) (UniProt O14656); experiment: torsin A mutant lysate binding on microarrays – cell lysate, small-molecule microarray, COS7 lysate, 635/667 nm fluorescence, primary screen (AID 1150); conditions: COS7 hTOR1A mutant lysate, 635 nm fluorescence, higher = more signal;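 note: score pools 667 nm emission and signal to noise measuring lysate protein binding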
[10] = tested on: Sonic hedgehog protein (Shh); experiment: Sonic hedgehog microarray binding compounds – biochemical, small-molecule microarray, 635/667 nm fluorescence, primary screen (AID 1151); conditions: 635 nm fluorescence, higher = more signal;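 note: Shh protein binding to compounds spotted on small-molecule microarray slides; score combines spot fluorescence intensity with signal-to-noise across triplicate slides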
[11] = optical density shifts of acrAB sulA E. coli – strain DRC41, OD650, 48 h, E. coli filamentation inducer project, primary screen (AID 1152); conditions: higher = more signal, called active from +8 up or from −8 down;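 note: E. coli MC1000 strain DRC41 lacking acrAB efflux pump and sulA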
[12] = probe aLefty1 binding on compound microarray – biochemical, small-molecule microarray, 635/667 nm fluorescence, primary screen (AID 1153); conditions: higher = more signal;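 note: score merges spot fluorescence with signal-to-noise ratio from the scanned slide images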
[13] = plasmodial surface anion channel blockers, osmotic lysis – cell-based, P. falciparum Indochina, OD700, 1 h, primary screen (AID 1154); conditions: P. falciparum Indochina infected RBC osmotic lysis, higher = more signal, called active from +8 up or from −8 down
[14] = plasmodial surface anion channel blockers, osmotic lysis – cell-based, P. falciparum Indochina, OD700, 2 h, primary screen (AID 1155);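 note: lysis reports solute entry through the parasite surface anion channel PSAC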; conditions: P. falciparum Indochina infected erythrocytes, higher = more signal, called active from +8 up or from −8 down
[15] = changes in parasitized red cell lysis, either direction – P. falciparum Indochina, OD700, 3 h, PSAC antagonist project, primary screen (AID 1156); conditions: P. falciparum-infected erythrocytes, osmotic lysis, higher = more signal, called active from +8 up or from −8 down
[16] = plasmodial surface anion channel blockers, osmotic lysis – cell-based, P. falciparum Indochina, OD700, 18 h, primary screen (AID 1157); conditions: P. falciparum Indochina infected erythrocytes, osmotic lysis OD700, 18 h; higher = more signal, called active from +8 up or from −8 down
[17] = S6 kinase pathway phospho-S6 level changes – cell-based, A549, cytoblot, luminescence, serum-stimulated, primary screen (AID 1158); conditions: 5 h, higher = more signal;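 note: serum-stimulated A549 lung adenocarcinoma cells; signal is phosphorylated S6 detected by cytoblot immunostaining with HRP secondary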
[18] = molecular target: NADPH oxidase 2 (Homo sapiens) (UniProt P04839); experiment: compounds shifting NOX2 Amplex Red fluorescence – cell-based, HEK293-NOX2, PMA-stimulated, NOX inhibitor project, primary screen (AID 1159); conditions: 45 min, higher = more signal, called active from +8 up or from −8 down; note: test concentration not given here
[19] = molecular target: NADPH oxidase 4 (Homo sapiens) (UniProt Q9NPH5); experiment: compounds shifting NOX4 Amplex Red fluorescence – cell-based, HEK293-NOX4, tetracycline-induced, NOX inhibitor project, primary screen (AID 1160); conditions: HEK293-NOX4, Amplex Red H2O2 fluorescence, 45 min; higher = more signal, called active from +8 up or from −8 down
[20] = molecular target: NADPH oxidase 5 (Homo sapiens) (UniProt Q96PH1); experiment: compounds shifting NOX5 Amplex Red fluorescence – cell-based, HEK293-NOX5, NOX inhibitor project, primary screen (AID 1161); conditions: HEK293-NOX5, ionomycin, 45 min, higher = more signal
NADPH oxidase 5 (Homo sapiens), sequence (Q96PH1 whole entry, looked up): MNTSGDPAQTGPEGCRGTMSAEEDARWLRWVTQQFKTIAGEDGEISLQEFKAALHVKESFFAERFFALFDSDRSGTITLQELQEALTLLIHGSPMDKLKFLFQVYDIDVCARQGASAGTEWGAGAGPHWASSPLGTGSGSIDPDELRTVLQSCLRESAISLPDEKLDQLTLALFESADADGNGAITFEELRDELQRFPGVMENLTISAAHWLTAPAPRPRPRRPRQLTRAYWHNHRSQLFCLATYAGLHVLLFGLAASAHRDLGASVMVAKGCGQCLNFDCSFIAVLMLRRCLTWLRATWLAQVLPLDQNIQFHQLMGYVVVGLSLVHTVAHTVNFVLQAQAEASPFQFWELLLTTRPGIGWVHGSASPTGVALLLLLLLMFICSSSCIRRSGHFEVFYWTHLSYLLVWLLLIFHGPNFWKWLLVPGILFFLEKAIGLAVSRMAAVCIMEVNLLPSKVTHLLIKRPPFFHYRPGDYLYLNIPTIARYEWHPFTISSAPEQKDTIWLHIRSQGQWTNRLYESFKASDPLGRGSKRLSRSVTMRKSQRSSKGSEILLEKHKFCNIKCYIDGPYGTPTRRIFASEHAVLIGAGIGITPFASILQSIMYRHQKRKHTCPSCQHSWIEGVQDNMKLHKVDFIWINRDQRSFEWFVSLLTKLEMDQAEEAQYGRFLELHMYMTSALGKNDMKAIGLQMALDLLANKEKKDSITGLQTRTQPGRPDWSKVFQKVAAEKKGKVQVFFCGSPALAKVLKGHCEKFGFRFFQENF

NADPH oxidase 4 (Homo sapiens), sequence (Q9NPH5 whole entry, looked up): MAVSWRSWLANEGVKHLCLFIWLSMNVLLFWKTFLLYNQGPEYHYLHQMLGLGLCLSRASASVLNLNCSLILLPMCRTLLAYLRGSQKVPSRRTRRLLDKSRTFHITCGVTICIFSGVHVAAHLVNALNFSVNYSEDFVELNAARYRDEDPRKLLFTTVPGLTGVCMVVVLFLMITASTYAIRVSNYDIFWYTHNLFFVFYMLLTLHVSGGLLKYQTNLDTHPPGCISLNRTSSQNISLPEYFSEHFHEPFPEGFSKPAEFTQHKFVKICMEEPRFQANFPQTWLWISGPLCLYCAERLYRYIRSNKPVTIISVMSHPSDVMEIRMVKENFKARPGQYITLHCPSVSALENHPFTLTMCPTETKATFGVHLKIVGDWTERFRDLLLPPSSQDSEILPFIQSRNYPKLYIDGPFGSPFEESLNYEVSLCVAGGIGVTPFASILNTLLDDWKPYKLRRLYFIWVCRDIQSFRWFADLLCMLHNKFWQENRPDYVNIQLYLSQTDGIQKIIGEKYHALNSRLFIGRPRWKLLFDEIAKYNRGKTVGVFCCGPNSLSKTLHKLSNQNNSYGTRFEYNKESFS
NADPH oxidase 2 (Homo sapiens), sequence (P04839 whole entry, looked up): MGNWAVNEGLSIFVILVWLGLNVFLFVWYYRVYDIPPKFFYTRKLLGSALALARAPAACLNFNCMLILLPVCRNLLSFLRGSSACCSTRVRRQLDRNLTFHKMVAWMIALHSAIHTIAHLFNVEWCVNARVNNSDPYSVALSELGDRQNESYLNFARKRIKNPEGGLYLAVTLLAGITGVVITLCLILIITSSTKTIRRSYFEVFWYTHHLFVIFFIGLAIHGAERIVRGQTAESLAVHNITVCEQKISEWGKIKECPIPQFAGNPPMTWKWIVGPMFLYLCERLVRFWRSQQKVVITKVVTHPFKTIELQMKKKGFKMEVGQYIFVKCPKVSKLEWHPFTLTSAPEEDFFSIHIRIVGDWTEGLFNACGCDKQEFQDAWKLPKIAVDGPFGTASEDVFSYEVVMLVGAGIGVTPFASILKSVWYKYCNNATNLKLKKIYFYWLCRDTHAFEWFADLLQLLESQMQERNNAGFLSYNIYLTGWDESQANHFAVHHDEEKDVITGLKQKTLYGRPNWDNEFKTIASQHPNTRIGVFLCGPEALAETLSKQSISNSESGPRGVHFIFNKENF
Streptavidin (Streptomyces avidinii), sequence (P22629 whole entry, looked up): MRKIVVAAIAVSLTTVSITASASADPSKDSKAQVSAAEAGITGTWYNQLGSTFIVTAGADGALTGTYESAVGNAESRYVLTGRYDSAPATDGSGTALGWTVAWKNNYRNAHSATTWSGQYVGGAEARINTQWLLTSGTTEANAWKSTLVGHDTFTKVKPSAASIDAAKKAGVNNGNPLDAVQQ
Torsin-1A (Homo sapiens), sequence (O14656 whole entry, looked up): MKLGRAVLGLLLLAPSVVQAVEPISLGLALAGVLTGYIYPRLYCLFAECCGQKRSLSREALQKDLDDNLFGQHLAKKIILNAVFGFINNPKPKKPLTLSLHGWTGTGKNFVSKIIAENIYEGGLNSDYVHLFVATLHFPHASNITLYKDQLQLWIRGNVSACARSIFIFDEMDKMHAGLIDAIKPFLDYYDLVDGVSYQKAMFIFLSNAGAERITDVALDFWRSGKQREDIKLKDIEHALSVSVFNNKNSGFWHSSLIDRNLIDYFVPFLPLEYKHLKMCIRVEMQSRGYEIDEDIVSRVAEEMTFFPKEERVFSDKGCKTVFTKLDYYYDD

| Structure (SMILES) | composite z-score [1] | z-score [2] | z-score [3] | z-score [4] | z-score [5] | composite z-score [6] | composite z-score [7] | composite z-score [8] | composite z-score [9] | composite z-score [10] | z-score [11] | composite z-score [12] | z-score [13] | z-score [14] | z-score [15] | z-score [16] | z-score [17] | z-score [18] | z-score [19] | z-score [20] |
| --- | --- | --- | --- | --- | --- | --- | --- | --- | --- | --- | --- | --- | --- | --- | --- | --- | --- | --- | --- | --- |
| C=C(C)[C@@H]1CC=C(C(O)C2C=CC3C(=O)NC(=O)C3N2Nc2ccccn2)CC1 (stereo not given in full) | 0.742 | 0.715 (inactive) | -0.555 (inactive) | -0.14 (inactive) | 0.621 (inactive) | 0.717 | 0.093 | 1.1 | 0.705 | 2.28 | -1.56 (inactive) | 0.497 | 0.671 (inactive) | 0.613 (inactive) | 0.0385 (inactive) | 0.876 (inactive) | -1.11 | -1.02 (inactive) | -2.89 (inactive) | -2.69 |
| N#Cc1ccc(NN2C(C(O)c3ccc(I)cc3)C=CC3C(=O)N(c4ccccc4)C(=O)C32)cc1 (stereo not given) | 0.205 | 0.559 (inactive) | -0.363 (inactive) | -1.49 (inactive) | -0.755 (inactive) | 0.941 | -0.0645 | -0.147 | 0.629 | -0.468 | -1.95 (inactive) | 0.526 | 9.81 (active) | 3.64 (inactive) | -1.43 (inactive) | 2.57 (inactive) | -0.484 | -2.64 (inactive) | -4.46 (inactive) | -2.48 |
| CC(C)=C1C(=O)C(c2ccccc2)=C2CN3C(=O)N(CCc4ccccc4)C(=O)[C@]3(Cc3ccccc3)[C@H]21 | -0.355 | -0.462 (inactive) | 0.105 (inactive) | 0.783 (inactive) | 0.379 (inactive) | 0.0686 | 0.128 | -2.07 | -1.13 | -1.32 | -1.7 (inactive) | 0.341 | 20.9 (active) | 3.79 (inactive) | 1.3 (inactive) | 0.913 (inactive) | -0.621 | -0.379 (inactive) | 0.1 (inactive) | 0.365 |
| CC1=C([C@H](O)CCc2ccccc2)[C@H](CO)[C@@H]2C(=O)N(Cc3ccccc3)C(=O)[C@@H]2C1 | 0.079 | -0.932 (inactive) | -1.43 (inactive) | 0.851 (inactive) | -0.425 (inactive) | 0.925 | -0.0451 | -0.0669 | 0.279 | 0.256 | 1.85 (inactive) | -0.147 | 5.86 (inactive) | 0.759 (inactive) | 0.695 (inactive) | 0.5 (inactive) | 0.663 | -0.0572 (inactive) | 0.16 (inactive) | -0.798 |
| COc1ccc(-c2cc3c(c(-c4ccccc4)n2)[Si](C(C)C)(C(C)C)O[C@H]3c2ccccc2)cn1 | 0.436 | 0.0834 (inactive) | 0.0798 (inactive) | 0.0035 (inactive) | 0.411 (inactive) | -0.207 | -0.0403 | 0.363 | -0.0308 | 0.82 | -1.27 (inactive) | -0.147 | 1.71 (inactive) | 0.489 (inactive) | -0.479 (inactive) | -0.183 (inactive) | -0.442 | 0.601 (inactive) | 0.451 (inactive) | 0.929 |
| O=C1C[C@@](C(=O)NCCN2CCOCC2)(c2ccc([N+](=O)[O-])cc2)[C@@H](c2ccc(CO)cc2)N1C1CCCCC1 | 0.25 | 0.204 (inactive) | 0.82 (inactive) | 0.351 (inactive) | -0.303 (inactive) | 0.316 | 0.196 | 0.143 | 0.555 | 0.452 | 1.21 (inactive) | -0.154 | 2.02 (inactive) | 0.834 (inactive) | 3.08 (inactive) | -0.137 (inactive) | -0.371 | 0.768 (inactive) | 0.947 (inactive) | 0.24 |
| O=C1O[C@H](c2ccccc2)[C@H](c2ccccc2)N2[C@H]1[C@@H](C(=O)Nc1nc3ccccc3s1)[C@]1(C(=O)Nc3ccc(C#CC4=CCCCC4)cc31)[C@H]2c1ccccc1OCCO | 0.266 | -4.26 (inactive) | 0.331 (inactive) | 0.619 (inactive) | -0.0292 (inactive) | 0.841 | 0.0649 | 0.552 | 0.0083 | 1.63 | -0.485 (inactive) | 0.179 | 1.96 (inactive) | 2.21 (inactive) | 0.344 (inactive) | 1.41 (inactive) | -0.0532 | 0.76 (inactive) | 0.195 (inactive) | 0.963 |
